These results are taken from PubChem BioAssay (Tox21).

Values joined by “and” are separate entries in the source; they are usually repeats but may differ in a detail not shown here. Equal entries are not always repeated. Unmarked numbers belong to inactive results. Records with an inconclusive call do not appear. Active and inactive are the calls of the source. Unless noted, calls come from the whole dose curve.

Experiment [1] is described as follows: Nuclear factor erythroid 2-related factor 2/antioxidant responsive element (Nrf2/ARE) small molecule agonists: qHTS cell viability counter screen in human keratinocytes (AID 1919968; active = well fitted curve in the direction sought with a large enough effect in the repeat runs; an effect the other way counts as inactive or inconclusive; note: nearly all actives have a fitted effect of over 55% in size). The method, boiled down: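 Seed 1,500 KeratinoSens cells per well, then incubate 5 h at 37 C/5% CO2. Add compounds in DMSO and incubate 23 h. Add CellTiter-Fluor, wait 1 h and read fluorescence.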
On the technique in general: qHTS replaces the single test concentration by a dilution series.

Experiment [2] can be described thus: Nuclear factor erythroid 2-related factor 2/antioxidant responsive element (Nrf2/ARE) small molecule agonists: luciferase reporter gene qHTS assay in human keratinocytes (AID 1919969). Note: nearly all actives have a fitted effect of over 35% in size. Note: potency is the fitted concentration of half-maximal effect. On the technique in general: Reporter assays use an easily measured gene product as a stand-in for the process of interest.
In experiment [3] the target is KiSS-1 receptor (Homo sapiens) (UniProt Q969F8). Nature of the experiment: Human kisspeptin (KISS1R) small molecule agonists, calcium flux assay in KISS1R-HEK293 cells (AID 1920064; active = well fitted curve in the direction sought with a large enough effect in the repeat runs; an effect the other way counts as inactive or inconclusive). The method, boiled down:
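Cells plated and incubated 18 h; dye added, 1 h at 37 C; compounds in DMSO pinned in; signal read at 480/540 nm every second for 3 min. Each compound tested at 15 concentrations in triplicate.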
In general terms: Calcium assays in cells follow changes in intracellular calcium, usually with a dye or a luminescent sensor.

Experiment [4] is described as follows: G protein-coupled receptor (GPCR) small molecule agonists, calcium flux assay: HEK293 wild type cell line counter screen (AID 1920065). The method, boiled down: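 Counter-screen of the Tox21 10K library for non-specific calcium release: dye-loaded cells received compounds in DMSO and were monitored by kinetic fluorescence (480/540 nm, 3 min). Fifteen concentrations, run in triplicate.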

Experiment [5] in a line: p53 small molecule agonists, cell-based qHTS assay with human liver microsomes (AID 1963577).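 Note: p53 response element beta-lactamase reporter cells with liver microsomes plus NADPH.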 The method, boiled down:
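p53RE-bla cells; 5 h settle, 37 C/5% CO2; cpd + HLM 0.5 mg/mL + NADPH 0.5 mg/mL (final); 16 h 37 C; LiveBLAzer 2 h RT dark; fluorescence readout.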

The nature of experiment [6]: p53 small molecule agonists, cell-based qHTS assay with rat liver microsomes (AID 1963578). The method, boiled down: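 Rat liver microsome activation: microsomes 0.5 mg/mL, NADPH 0.5 mg/mL final; p53RE-bla cells, 16 h 37 C; LiveBLAzer readout, 2 h RT dark.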
Experiment [7] is described as follows: p53 small molecule agonists, cell-based qHTS assay with human liver microsomes: qHTS cell viability counter screen (AID 1963579). Note: nearly all actives have a fitted effect of over 45% in size. The method, boiled down:
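Luminescent CellTiter-Glo read-out, 30 min at room temperature, gauged cytotoxicity in p53RE-bla cells exposed 16 h at 37 C to DMSO-dissolved compounds with metabolic activation by human liver microsomes and NADPH, each 0.5 mg/mL final.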

The nature of experiment [8]: p53 small molecule agonists, cell-based qHTS assay: qHTS cell viability counter screen (AID 1963581). Note: nearly all actives have a fitted effect of over 45% in size. The method, boiled down:
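Cells: HCT-116 with p53 response element-driven beta-lactamase. Treatment: 16 h, 37 C, compounds in DMSO. Read: CellTiter-Glo luminescence after 30 min RT.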

The nature of experiment [9]: p53 small molecule agonists, cell-based qHTS assay (AID 1963582; active = well fitted activation curve with a large enough effect in the signal ratio in the repeat runs, not every such curve was filed as active; the % refers to the signal ratio; note: potency is the fitted concentration of half-maximal effect). The method, boiled down: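 Quantitative HTS in p53RE-bla cells: after a 5 h settling period, compounds delivered in DMSO were left on cells for 16 h at 37 C, and reporter induction was measured as fluorescence following 2 h substrate loading.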
For experiment [10], the target named is 5-hydroxytryptamine receptor 2A (Homo sapiens) (UniProt P28223). Nature of the experiment: 5-hydroxytryptamine receptor 2A (HTR2A) small molecule antagonists, cell-based qHTS assay (AID 1963586). Note: nearly all actives have a fitted effect of over 45% in size. The method, boiled down:
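Antagonist-mode intracellular calcium assay: DOI (4 nM) added after 5 min compound pre-incubation at room temperature to dye-loaded HTR2A-CHO cells. Fluorescence followed for 3 min, sampled every second.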

Experiment [11] has the same target. Nature of the experiment: 5-hydroxytryptamine receptor 2A (HTR2A) small molecule agonists, cell-based qHTS assay (AID 1963587). Note: nearly all actives have a fitted effect of over 30% in size. The method, boiled down: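 Kinetic calcium-flux fluorescence (2 min, 1 sec intervals) after compound addition in agonist mode. HTR2A-CHO cells were cultured 18 h, then dye-loaded 1 h at 37 C.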
In experiment [12] the target is Muscarinic acetylcholine receptor M1 (Homo sapiens) (UniProt P11229). Nature of the experiment: Cholinergic receptor muscarinic 1 (CHRM1) small molecule antagonists, cell-based qHTS assay (AID 1963588). Note: nearly all actives have a fitted effect of over 40% in size. The method, boiled down:
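CHRM1-CHO calcium-flux assay, antagonist mode. Cells were seeded 18 h, dye-loaded 1 h at 37 C and given compound for 5 min at RT, then acetylcholine was added at 50nM. FDSS fluorescence was read 3 min; 15 concentrations, three runs.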

A short description of experiment [13]: cAMP Responsive Elements (CRE) small molecule agonists, cell-based qHTS assay (AID 1963590). The method, boiled down: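 Agonist mode qHTS in CRE-bla HEK 293T cells: compounds dosed from DMSO for 3 h at 37 C/5% CO2, followed by LiveBLAzer B/G FRET substrate for 2 h at room temperature.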
The target in experiment [14] is Beta-2 adrenergic receptor (Homo sapiens) (UniProt P07550). Nature of the experiment: Adrenergic beta2 receptor (ADRB2) small molecule antagonists, cell-based qHTS assay (AID 1963592). Note: series mostly up to about 92 µM; nearly all actives have a fitted effect of over 50% in size. The method, boiled down: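 Cells (CHO, stable ADRB2 overexpression) incubated 18-20hr at 37C; compounds added from DMSO; agonist mix (1nM isoproterenol, 100uM IBMX, 25uM Ro-20-1724) added; 0.5hr RT; d2-cAMP and anti-cAMP-cryptate added; 1hr RT; 665/615 nm read.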

The target is the same in experiment [15]. Nature of the experiment: Adrenergic beta2 receptor (ADRB2) small molecule agonists, cell-based qHTS assay (AID 1963593).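 Note: CHO cells stably overexpressing human ADRB2.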 The method, boiled down:
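CHO cells stably over-expressing ADRB2 were plated overnight at 37C, then dosed with compounds plus a stimulation mix containing 100uM IBMX and 25uM Ro-20-1724 for 0.5hr at room temperature. cAMP was measured by HTRF competition, 1hr.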

Experiment [16] concerns the target D(2) dopamine receptor (Homo sapiens) (UniProt P14416). Nature of the experiment: Dopamine D2 receptor (DRD2) small molecule agonists, cell-based qHTS assay (AID 1963594). Note: nearly all actives have a fitted effect of over 35% in size. The method, boiled down:
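cAMP accumulation in DRD2-HEK293 cells measured by HTRF after 1 h detection; compounds added 10 min before NKH477 (200nM […]) forskolin-analogue stimulation, 30 min at room temperature, with Ro20-1724 present at 0.1 mM final.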

Experiment [17] shares this target. Nature of the experiment: Dopamine D2 receptor (DRD2) small molecule antagonists, cell-based qHTS assay (AID 1963595; active = well fitted inhibition curve with a large enough effect in the signal ratio in the repeat runs, with a control signal flat; the % refers to the signal ratio). The method, boiled down:
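HEK293 cells stably expressing DRD2 were preincubated with 0.1 mM Ro20-1724, then with compound for 10 min at room temperature. Cells were stimulated with 200 nM NKH477 plus 12 nM quinpirole for 30 min, and cAMP was read by HTRF.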

Experiment [18] is described as follows: p53 small molecule agonists, cell-based qHTS assay with rat liver microsomes: qHTS cell viability counter screen (AID 1963580). Note: nearly all actives have a fitted effect of over 45% in size. The method, boiled down:
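Intracellular ATP, by CellTiter-Glo luminescence, defines viability. HCT-116 p53RE-bla cells, 4,000 per well, were compound-treated in the presence of rat liver microsomes and NADPH for 16 h at 37 C.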

Experiment [19] addresses Muscarinic acetylcholine receptor M1 (Homo sapiens) (UniProt P11229). Nature of the experiment: Cholinergic receptor muscarinic 1 (CHRM1) small molecule agonists, cell-based qHTS assay (AID 1963589). Note: nearly all actives have a fitted effect of over 35% in size. The method, boiled down:
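Agonist-mode qHTS in CHO cells stably carrying human muscarinic M1. Intracellular calcium is tracked by fluorescence every second after compound transfer; each compound runs at 15 concentrations in three independent runs.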

Experiment [20] can be described thus: cAMP Responsive Elements (CRE) small molecule antagonists, cell-based qHTS assay (AID 1963591; active = well fitted inhibition curve with a large enough effect in the signal ratio in the repeat runs, not every such curve was filed as active; the % refers to the signal ratio). The method, boiled down:
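Antagonist mode: test compounds are co-incubated with the adenylyl cyclase activator NKH477 (0.25 uM final) on CRE-bla HEK293T cells for 3 h at 37 °C, followed by LiveBLAzer substrate loading.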
% is set by controls: 0 for no effect and ±100 for the full control effect.

Beta-2 adrenergic receptor (Homo sapiens), sequence (P07550 whole entry, looked up): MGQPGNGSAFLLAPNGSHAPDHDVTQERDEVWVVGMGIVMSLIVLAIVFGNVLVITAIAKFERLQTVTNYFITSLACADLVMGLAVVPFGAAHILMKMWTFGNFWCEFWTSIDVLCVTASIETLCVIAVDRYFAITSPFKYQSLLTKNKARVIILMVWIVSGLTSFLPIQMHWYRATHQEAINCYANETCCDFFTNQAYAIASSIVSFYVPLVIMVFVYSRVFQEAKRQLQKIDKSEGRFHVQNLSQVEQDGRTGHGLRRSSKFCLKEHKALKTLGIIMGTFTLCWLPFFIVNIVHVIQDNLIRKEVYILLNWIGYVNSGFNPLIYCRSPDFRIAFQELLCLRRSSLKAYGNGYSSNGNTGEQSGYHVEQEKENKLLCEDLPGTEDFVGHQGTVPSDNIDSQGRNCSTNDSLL
D(2) dopamine receptor (Homo sapiens), sequence (P14416 whole entry, looked up): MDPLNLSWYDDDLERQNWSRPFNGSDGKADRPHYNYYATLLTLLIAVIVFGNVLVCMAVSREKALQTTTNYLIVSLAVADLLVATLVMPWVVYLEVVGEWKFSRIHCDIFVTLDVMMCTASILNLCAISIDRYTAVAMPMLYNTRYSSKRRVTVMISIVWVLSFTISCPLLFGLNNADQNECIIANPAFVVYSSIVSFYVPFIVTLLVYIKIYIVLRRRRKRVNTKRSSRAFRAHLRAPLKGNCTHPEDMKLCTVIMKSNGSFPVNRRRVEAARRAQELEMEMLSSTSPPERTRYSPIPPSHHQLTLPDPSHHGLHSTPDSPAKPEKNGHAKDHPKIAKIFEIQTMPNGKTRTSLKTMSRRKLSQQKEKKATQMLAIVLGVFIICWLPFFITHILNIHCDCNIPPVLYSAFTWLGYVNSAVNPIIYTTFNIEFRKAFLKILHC
5-hydroxytryptamine receptor 2A (Homo sapiens), sequence (P28223 whole entry, looked up): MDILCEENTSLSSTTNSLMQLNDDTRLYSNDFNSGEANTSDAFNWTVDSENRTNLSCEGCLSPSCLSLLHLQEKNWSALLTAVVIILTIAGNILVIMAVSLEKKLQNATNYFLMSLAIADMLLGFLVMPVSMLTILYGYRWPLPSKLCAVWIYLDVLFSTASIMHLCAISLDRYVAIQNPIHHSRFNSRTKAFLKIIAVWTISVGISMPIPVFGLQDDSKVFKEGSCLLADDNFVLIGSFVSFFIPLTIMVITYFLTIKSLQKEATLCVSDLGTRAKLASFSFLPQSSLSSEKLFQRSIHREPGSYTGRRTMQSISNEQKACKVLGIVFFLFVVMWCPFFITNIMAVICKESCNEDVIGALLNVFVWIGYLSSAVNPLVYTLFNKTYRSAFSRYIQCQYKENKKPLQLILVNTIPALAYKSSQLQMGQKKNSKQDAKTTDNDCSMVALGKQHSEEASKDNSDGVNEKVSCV
KiSS-1 receptor (Homo sapiens), sequence (Q969F8 whole entry, looked up): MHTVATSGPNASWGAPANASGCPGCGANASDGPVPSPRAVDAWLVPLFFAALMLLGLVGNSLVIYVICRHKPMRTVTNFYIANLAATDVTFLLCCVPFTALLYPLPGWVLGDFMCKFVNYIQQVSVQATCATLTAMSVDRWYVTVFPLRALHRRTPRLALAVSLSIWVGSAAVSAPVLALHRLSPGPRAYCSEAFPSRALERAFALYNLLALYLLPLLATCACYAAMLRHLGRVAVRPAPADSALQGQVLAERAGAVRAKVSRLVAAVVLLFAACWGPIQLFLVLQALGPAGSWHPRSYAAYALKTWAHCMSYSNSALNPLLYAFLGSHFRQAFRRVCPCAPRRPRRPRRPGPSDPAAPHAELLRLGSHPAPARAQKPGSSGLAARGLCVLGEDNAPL
Muscarinic acetylcholine receptor M1 (Homo sapiens), sequence (P11229 whole entry, looked up): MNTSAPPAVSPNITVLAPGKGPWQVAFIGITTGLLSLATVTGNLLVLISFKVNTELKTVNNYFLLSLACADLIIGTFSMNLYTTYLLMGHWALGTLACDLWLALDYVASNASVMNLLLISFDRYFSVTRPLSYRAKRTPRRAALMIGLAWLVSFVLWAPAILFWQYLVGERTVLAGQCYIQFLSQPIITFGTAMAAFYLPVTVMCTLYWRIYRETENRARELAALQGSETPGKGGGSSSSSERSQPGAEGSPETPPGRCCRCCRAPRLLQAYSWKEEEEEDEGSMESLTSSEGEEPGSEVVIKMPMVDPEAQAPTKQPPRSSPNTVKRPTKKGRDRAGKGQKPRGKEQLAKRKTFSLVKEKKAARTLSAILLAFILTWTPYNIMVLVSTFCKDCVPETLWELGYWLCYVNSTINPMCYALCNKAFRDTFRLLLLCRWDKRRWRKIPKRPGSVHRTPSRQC

On to `CC(C)c1cc2c(cc1S(=O)(=O)O)[C@@]1(C)CCC[C@@](C)(C(=O)O)[C@@H]1CC2`, for which the Potency result in experiment [1], in [2], in [3], in experiment [4], in [5] and in experiment [6] was “inactive” in each case. The Potency entry in experiment [7], in experiment [8], in experiment [9], in experiment [10], in experiment [11] and in [12] was “inactive” in each case. Also, the Potency entry in [13], in experiment [14], in [15], in [16] and in [17] was “inactive” each time.
Consider `O=C(O)CN(CCN(CC(=O)O)CC(=O)O)CCN(CC(=O)O)CC(=O)O`, for which the activity change, negative = cytotoxicity in experiment [1] is -0.92% [at 19 µM]; in experiment [7], -3.04% [at 13.5 µM]; in experiment [18], -9.7% [at 13.5 µM]; in experiment [8], -11.9% [at 13.5 µM]. Also, the activity, positive = activation in experiment [2] was -0.151% [at 19 µM]. The activation in [3] was -1.13% [at 15.8 µM]; in experiment [4] it was 1.29% [at 11.8 µM]; in [5], -9.98% [at 13.5 µM]; in [6] it was -0.423% [at 13.6 µM]; in experiment [9] it was 12.4% [at 13.5 µM]; in experiment [11] it was 7.55% [at 15.9 µM]. Also, the results for the activation in [19], in [13] and in [16] were -0.409% [at 15.8 µM], 1.22% [at 19 µM] and -12% [at 19 µM], respectively. The activity, negative = inhibition in [10] was 10.6% [at 12.7 µM]. Moreover, the activity change, negative = inhibition in experiment [20] was 3.68% [at 18.9 µM]; in experiment [14] it was 2.09% [at 19 µM]; in [17] it was 6.7% [at 18.9 µM].
On to `CCCCCCCC(OC)OC`, for which the Potency entry in [1], in experiment [2], in experiment [3], in experiment [4], in experiment [5] and in [6] was “inactive” throughout. For the same molecule, the Potency entry in experiment [7], in [18], in experiment [8], in [9], in [10] and in experiment [11] was “inactive” throughout. The Potency entry in [12], in [19], in [20], in experiment [14], in experiment [15] and in [16] was “inactive” throughout. For the same molecule, the Potency entry in experiment [17] is “inactive”.
With `COC(=O)Nc1nc2ccc(Sc3ccccc3)cc2[nH]1`, the Potency result in experiment [1], in experiment [3], in experiment [4], in [5], in experiment [6] and in [7] was “inactive” in each case. Moreover, the Potency entry in experiment [20], in experiment [14], in [15], in experiment [16] and in [17] was “inactive” each time. The Potency in experiment [2] is 30.6 µM (active) and 3.35 µM (active); in [9], 363 nM (active).
As to `CCc1cccc(CC)c1NC(=O)C(=O)O`, the Potency result in experiment [1], in experiment [2], in experiment [3], in [4], in experiment [5] and in experiment [6] was “inactive” in each case. The Potency result in [7], in experiment [18], in experiment [8], in experiment [9], in [11] and in [12] was “inactive” each time. The Potency result in experiment [19], in experiment [13], in [20], in experiment [14], in experiment [15] and in experiment [16] was “inactive” in each case. For the same molecule, the Potency result in experiment [17] is “inactive”.
Consider `COS(=O)(=O)O`, for which the Potency result in experiment [1], in [2], in experiment [3], in experiment [4], in [5] and in experiment [6] was “inactive” each time. In addition, the Potency result in [7], in [18], in [8], in experiment [9], in experiment [10] and in experiment [11] was “inactive” in each case. In addition, the Potency entry in experiment [12], in [19], in [13], in [20], in experiment [16] and in experiment [17] was “inactive” in each case.
`C1COCCO1`: the Potency result in experiment [1], in experiment [2], in experiment [3], in [4], in experiment [5] and in [6] was “inactive” throughout. Also, the Potency entry in experiment [7], in experiment [18], in experiment [8], in [9], in experiment [10] and in experiment [11] was “inactive” throughout. The Potency result in [19], in [13], in experiment [20], in experiment [14], in [16] and in experiment [17] was “inactive” throughout.
